The full list was thinned out, with hits kept by preference.
Tg IFNy HTS: blocks Toxoplasma gondii growth in the presence of IFN-gamma; activity change, negative = inhibition, % (no concentration beside the values); hit rate 3.8% among 69,000; Toxoplasma gondii growth in IFN-gamma-treated host cells; hits give low values; in the data active means activity change below about -70%, passing the limit was not always enough;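 further: host cells are HeLa cells infected with Toxoplasma gondii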
An asterisk follows results filed as active; ! = not active in a repeat.

SMILES	Tg IFNy HTS
CC(C)(C)NC(=O)CCN1CCOCC1	12
Cc1ccc(NC(=O)c2cncc(NS(=O)(=O)c3ccc(C)cc3C)c2)cc1	11
CCOc1ccccc1Nc1nc(-c2nnc(-c3cccc(C)c3)o2)nc2ccccc12	-51
COc1cccc(CNC(=O)Cn2c(=O)ccc3cc(S(=O)(=O)N4CCC(C)CC4)ccc32)c1	-80*
CC(=O)Nc1ccc(-c2cn(C(C)Cn3nc(C)cc3C)nn2)cc1 (stereo not given)	4
CCOc1ccc2nc(SCC(=O)c3ccc(F)cc3)sc2c1	-79*
O=c1[nH]c(O)c(N=Nc2ccc(S(=O)(=O)N3CCCC3)cc2)c(=O)[nH]1	-74*
Cc1ccc2c(c1)NC1(CCN(C(=O)Nc3ccccc3C)CC1)c1cccn1-2	98
Cc1oc(C2CCN(C(=O)Nc3ccc(Cl)cc3)CC2)nc1C(=O)N1CCCC1	-21
COc1cccc(C(=O)Nc2ccc(-c3nc(Cn4cccn4)c(C)o3)cc2)c1	-99*
Cc1cc(C(F)(F)F)nn1CC(=O)Nc1cccc(O)c1	0
Cc1cc(C)n(C)c(=O)c1C(=O)N1CCC(c2cc3ncccc3cn2)CC1	89
O=C(NCc1ccc(F)cc1F)c1cc(-c2cnc(-c3cccnc3)nc2)cn1CC1CC1	9
COc1ccc(S(=O)(=O)Nc2ccc3c(c2)C(=O)N([C@H](C)CO)C[C@H](C)[C@@H](CN(C)S(=O)(=O)c2ccc(Cl)cc2)OCCCC[C@@H](C)O3)cc1	4
Cc1cc(-c2ccc3c(c2)OCCO3)cnc1N	75
NCC(=O)Nc1ccc(-c2cccc(C(F)(F)F)c2)cc1F	-57
COc1ccc(-c2nc(N3CCCC3)c3ccccc3n2)cc1	-63
C=CCNC(=O)c1ccc(-c2cccc([N+](=O)[O-])c2)o1	67
O=C(CN1CCOC1=O)NCc1cnn(-c2ccc(F)cc2)c1	3
O=C(Nc1ccc2c3c(cccc13)CC2)c1nc(-n2cnnc2)n[nH]1	-80*
Cc1noc(C)c1C(=O)Oc1ccccc1	-14
CCN(CC)c1nc(C(=O)N2CCN(C3CCN(C)CC3)CC2)nc2nc(C)cc(C)c12	36
O=C(O)c1cccnc1Nc1cccc(C(F)(F)F)c1	-4
CCOC(=O)c1cc(C)nc2c1c(=O)n(Cc1nc(-c3ccc(C)cc3)oc1C)c(=O)n2C	8
N#Cc1cccc(-c2ccc(C3[C@@H]4CN(C(=O)C5CCOCC5)C[C@H]3N4)cc2)c1 (stereo not given in full)	-10
SMILES	Tg IFNy HTS
CN(C)c1ccc2cc(C(=O)N3CCC(CCN4CCOCC4)CC3)[nH]c2c1	-6
COCCN1C[C@H]2CN(Cc3nccn3C)C[C@H]2C1=O	53
CC(C)c1cc(C(=O)O)nn2cnnc12	2
CNC(=O)[C@@]12CCC3(CCN(C(=O)COC)CC3)[C@H]1CN(S(C)(=O)=O)C2	-1
Cc1ccc(Nc2ncnc3c2cnn3-c2ccc(Cl)cc2)cc1	22
COc1cc(C)c(NC(=O)Cc2nc3nc(C)cc(=O)n3[nH]2)cc1C(C)C	-24
CCS(=O)(=O)N1CCC2(CC1)OC(=O)C(C)=C2C(=O)Nc1ccc(F)cc1	45
CN1CCOCC12CCN(C(=O)c1cnccn1)CC2	36
O=C(/C=C/c1ccccc1)NC(NC(=S)Nc1cccc2cccnc12)C(Cl)(Cl)Cl (stereo not given)	-36
COc1ccc(CCC(=O)N2CCC3(CC2)Nc2ccc(Cl)cc2-n2cccc23)cc1	-97*
CCOC(=O)c1cc(C)nc2c1c(=O)n(Cc1nc(-c3ccc(OC(C)C)cc3)oc1C)c(=O)n2C	-81*
CC(c1ccc2c(c1)OCCO2)N(C)C(=O)c1cc2n(n1)CCCN(C)C2 (stereo not given)	5
CCC12CC3CC(O)(C1)CC(C(=O)NCCc1cc(=O)[nH]c(C)n1)(C3)C2 (stereo not given)	-6
CCOC(=O)c1c(NC(=O)c2cc(-c3ccccc3)nc3ccc(C)cc23)sc(C)c1C	22
CC(=O)Nc1ccc(C(=O)N(CCC2=CCCCC2)C2(C(=O)NCc3ccccc3)CCN(C(C)=O)CC2)cc1	-11
O=C(CN1C(=O)CCc2cc(S(=O)(=O)N3CCCC3)ccc21)Nc1cccc(Cl)c1	-103*
COc1ccc(OC)c(NC(=O)c2nnn(Cc3nc(-c4cccc(Cl)c4)oc3C)c2C)c1	54
CN(C)C1CCN(C(=O)c2ccco2)C(C(=O)O)C1 (stereo not given)	16
COc1ccc2c(c1)c(CC(=O)N1CCOCC1)c(C)n2C(=O)c1ccc(Cl)cc1	-1
Cc1cc2cc(NC(=O)CN3C(=O)NC(C)(c4ccccc4)C3=O)cc(Cl)c2o1 (stereo not given)	-77*
FC(F)(F)c1ccc(N2CCN(Cc3cc(Cl)cc4c3OCOC4)CC2)nc1	-85*
CN1CCN(C2=Nc3cc(F)ccc3Cc3ccccc32)CC1	3
CCOc1ccccc1-c1nc(CN(c2ccc(OC)cc2)S(=O)(=O)c2ccccc2)c(C)o1	-43
CCN(CC)CCOC(=O)c1ccc(N)cc1	12
CCN(CCCN1CCOCC1)C(=O)c1ccccc1C1CCNC1 (stereo not given)	-5
CC(=O)OC1CCC2C3CCc4cc(O)ccc4C3CCC12C (stereo not given)	-28
Cc1cc(C)n(Cc2nc(-c3ccc(NC(=O)c4ccc(C)c(C)c4)cc3)oc2C)n1	-88*
CN(C)C(=O)c1c2c(NCc3cccnc3)ncnc2n2ccccc12	-3
